Inconclusive results are not listed. A number with no mark means an inactive call. Activity calls are given as the source filed them. The call rests on the fitted dose curve.
Assay: qHTS assay for small molecule agonists of the p53 signaling pathway - cell viability (AID 651633); further: nearly all actives have a fitted effect of over 30% in size;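 on activity change, negative = cytotoxicity: p53RE-bla HCT reporter cells with a stable beta-lactamase p53 reporter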
Conditions: p53RE-bla HCT-116 viability, ATP luminescence, 16 h; series mostly up to 83.3 µM; activity change, negative = cytotoxicity: at the top concentration
How it was run: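 p53RE-bla cells were treated with compound for 16 hours at 37 C. Cytotoxicity was then measured as CellTiter-Glo luminescence after 30 min at room temperature.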
On the % scale 0 is the no-effect control and ±100 the full control effect; potency means the concentration at half of the fitted maximal effect.

Structure (SMILES)	activity change, negative = cytotoxicity	Potency
C=C1CCC2CC1C2(C)C (centres undefined)	17.1%	
CN1CCCC(CC2c3ccccc3Sc3ccccc32)C1 (centres undefined)	-23.6% [at 39.1 µM]	
CC(C)c1nc(CN(C)C(=O)N[C@H](C(=O)N[C@@H](Cc2ccccc2)C[C@H](O)[C@H](Cc2ccccc2)NC(=O)OCc2cncs2)C(C)C)cs1		inactive
CC(C)(c1ccccc1)c1ccccc1	7.05%	
CN1CCCC(n2nc(Cc3ccc(Cl)cc3)c3ccccc3c2=O)CC1 (centres undefined)	2.47%	
O=C(O)CCCCCCCCCCCBr	-7.36%	
CCCCN1CCCC1C(=O)Nc1c(C)cc(C)cc1C (centres undefined)	-8.23%	
Cc1ccccc1N=C(N)Nc1ccccc1C	17.2%	
CCOc1ccccc1O[C@H](c1ccccc1)[C@H]1CNCCO1	17.7%	
CCOC(=O)c1ccc(C#Cc2ccc3c(c2)C(C)(C)CCS3)nc1	-22.8%	
C=C/C(C)=C/C/C=C(\C)CCC=C(C)C	-26.9%	
CCOC(=O)C1=C(C)NC(C)=C(C(=O)OC)C1c1cccc(Cl)c1Cl (centres undefined)	11.6%	
Oc1cc2c(cc1O)[C@H]1c3ccc(O)c(O)c3OC[C@@]1(O)C2	-15.5% [at 95.3 µM]	
CN(C)CCC=C1c2ccccc2C=Cc2ccccc21	8.12%	
CN(C(=O)CN(CCO)CC(=O)N(C)C(C)(C)Cc1ccccc1)C(C)(C)Cc1ccccc1	-23.7% [at 39.1 µM]	
CC(=O)c1ccc([N+](=O)[O-])cc1	1.55%	
CCCCCCCCCCCCCCN(CCO)CCO		48.6 µM (active)
COc1cc(C(=O)NC2CCN(C)CC2)ccc1Nc1ncc2c(n1)N(C1CCCC1)CC(F)(F)C(=O)N2C		44.5 µM (active)
CC1=C(Br)C(=O)C(Br)=C/C1=C(/c1ccccc1S(=O)(=O)O)c1cc(Br)c(O)c(Br)c1C	11.2%	

Structure (SMILES)	activity change, negative = cytotoxicity	Potency
COc1ccccc1NC(=O)c1cc2ccccc2cc1O		54.5 µM (active)
O=C(Nc1cccc2c(=O)cc(-c3nn[nH]n3)oc12)c1ccc(OCCCCc2ccccc2)cc1	-18.4%	
O=C(O)c1cccc(-c2noc(-c3ccccc3F)n2)c1		29.8 µM (active)
O=C1c2ccccc2C(=O)N1CCc1noc(-c2ccc(CN3CCCCCC3)s2)n1	1.89%	
Oc1c(I)cc(I)c2cccnc12		10.6 µM (active)
CCCCC(CC)CN (centres undefined)	7.03% [at 95.3 µM]	
OCCN1CCN(CCCN2c3ccccc3Sc3ccc(Cl)cc32)CC1	-18.9% [at 39.1 µM]	
Cc1cc(=O)c2c(O)c3c(O)cc(=O)c4c3c3c(cc(O)c1c23)C(C)(C)C=4O		1.06 µM (active)
C[C@@H]1CC(=O)NN=C1c1ccc(NN=C(C#N)C#N)cc1		6.68 µM (active)
C[C@H]1c2cccc(O)c2C(O)=C2C(=O)[C@]3(O)C(O)=C(C(N)=O)C(=O)[C@@H](N(C)C)[C@@H]3[C@@H](O)[C@@H]21	9.39%	
NNC(=O)CP(=O)(c1ccccc1)c1ccccc1	15.6%	
CN(C)CCN1C(=O)c2ccccc2N(C)c2ccccc21	34.9%	
C[C@]1(Cn2ccnn2)[C@H](C(=O)O)N2C(=O)C[C@H]2S1(=O)=O	8.27%	
c1ccc(C[n+]2cccc3ccccc32)cc1	9.81%	
CC1CC(OC(=O)C(O)c2ccccc2)CC(C)(C)N1C (centres undefined)		inactive
COc1ccccc1N1CCN(CC(O)COc2cccc3ccccc23)CC1 (centres undefined)	-21%	
CN1C(=O)OC(C)(C)C1=O		inactive
CC1=C(CC=O)C(C)(C)CCC1	-10.3%	

Assay: qHTS assay for small molecules that induce genotoxicity in human embryonic kidney cells expressing luciferase-tagged ATAD5 - cell viability (AID 651634); further: nearly all actives have a fitted effect of over 25% in size
Conditions: HEK293T ATAD5-luc cells viability, CellTiter-Fluor, 15.5 h; series mostly up to 83.3 µM; activity, negative = cytotoxicity: at the top concentration
How it was run: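 Fluorescence from CellTiter-Fluor, reporting protease activity within live cells, served as the viability read-out. HEK293T cells carrying luciferase-tagged ATAD5 had been treated with compound for 15.5 hr at 37C.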

Structure (SMILES)	activity, negative = cytotoxicity	Potency
C=C1CCC2CC1C2(C)C (centres undefined)	18.4%	
CN1CCCC(CC2c3ccccc3Sc3ccccc32)C1 (centres undefined)	-27.4% [at 39.1 µM]	
CC(C)c1nc(CN(C)C(=O)N[C@H](C(=O)N[C@@H](Cc2ccccc2)C[C@H](O)[C@H](Cc2ccccc2)NC(=O)OCc2cncs2)C(C)C)cs1	7.57%	
CC(C)(c1ccccc1)c1ccccc1	-8.61%	
CN1CCCC(n2nc(Cc3ccc(Cl)cc3)c3ccccc3c2=O)CC1 (centres undefined)	-17.6%	
O=C(O)CCCCCCCCCCCBr	13.1%	
CCCCN1CCCC1C(=O)Nc1c(C)cc(C)cc1C (centres undefined)	12.9%	
Cc1ccccc1N=C(N)Nc1ccccc1C	15.7%	
CCOc1ccccc1O[C@H](c1ccccc1)[C@H]1CNCCO1	-10.7%	
CCOC(=O)c1ccc(C#Cc2ccc3c(c2)C(C)(C)CCS3)nc1	34.6%	
C=C/C(C)=C/C/C=C(\C)CCC=C(C)C	-17.6%	
CCOC(=O)C1=C(C)NC(C)=C(C(=O)OC)C1c1cccc(Cl)c1Cl (centres undefined)	13.1%	
Oc1cc2c(cc1O)[C@H]1c3ccc(O)c(O)c3OC[C@@]1(O)C2		69.4 µM (active)
CN(C)CCC=C1c2ccccc2C=Cc2ccccc21	-19.5%	
CN(C(=O)CN(CCO)CC(=O)N(C)C(C)(C)Cc1ccccc1)C(C)(C)Cc1ccccc1	5.9% [at 39.1 µM]	
CC(=O)c1ccc([N+](=O)[O-])cc1	4.36%	
CCCCCCCCCCCCCCN(CCO)CCO	0.0536%	
COc1cc(C(=O)NC2CCN(C)CC2)ccc1Nc1ncc2c(n1)N(C1CCCC1)CC(F)(F)C(=O)N2C		79.1 µM (active)
CC1=C(Br)C(=O)C(Br)=C/C1=C(/c1ccccc1S(=O)(=O)O)c1cc(Br)c(O)c(Br)c1C		37 µM (active)

Structure (SMILES)	activity, negative = cytotoxicity	Potency
COc1ccccc1NC(=O)c1cc2ccccc2cc1O	154%	
O=C(Nc1cccc2c(=O)cc(-c3nn[nH]n3)oc12)c1ccc(OCCCCc2ccccc2)cc1	-1.14%	
O=C(O)c1cccc(-c2noc(-c3ccccc3F)n2)c1	8.69%	
O=C1c2ccccc2C(=O)N1CCc1noc(-c2ccc(CN3CCCCCC3)s2)n1	-12.8%	
Oc1c(I)cc(I)c2cccnc12	-20.6%	
CCCCC(CC)CN (centres undefined)	-15.5% [at 95.3 µM]	
OCCN1CCN(CCCN2c3ccccc3Sc3ccc(Cl)cc32)CC1	-20.2% [at 39.1 µM]	
Cc1cc(=O)c2c(O)c3c(O)cc(=O)c4c3c3c(cc(O)c1c23)C(C)(C)C=4O		2.66 µM (active)
C[C@@H]1CC(=O)NN=C1c1ccc(NN=C(C#N)C#N)cc1		23.7 µM (active)
C[C@H]1c2cccc(O)c2C(O)=C2C(=O)[C@]3(O)C(O)=C(C(N)=O)C(=O)[C@@H](N(C)C)[C@@H]3[C@@H](O)[C@@H]21	35.8%	
NNC(=O)CP(=O)(c1ccccc1)c1ccccc1	19.2%	
CN(C)CCN1C(=O)c2ccccc2N(C)c2ccccc21	33.1%	
C[C@]1(Cn2ccnn2)[C@H](C(=O)O)N2C(=O)C[C@H]2S1(=O)=O	3.93%	
c1ccc(C[n+]2cccc3ccccc32)cc1	-8.48%	
CC1CC(OC(=O)C(O)c2ccccc2)CC(C)(C)N1C (centres undefined)		inactive
COc1ccccc1N1CCN(CC(O)COc2cccc3ccccc23)CC1 (centres undefined)	-13.3%	
CN1C(=O)OC(C)(C)C1=O		inactive
CC1=C(CC=O)C(C)(C)CCC1	5.14%	
